Laboratory results from PubChem BioAssay AID602162 (NMMLSC, 2011).
The whole screen tested about 360,000 compounds, of which about 690 (0.19%) were called active. Shown is part of a subset that was picked to be rich in actives. Values without a mark were called inactive.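 How the source made its calls: active means fluorescence ratio to DMSO below 75%, the collection mean minus 3 SD; inconclusive means too few cells collected in the well; inactive means the rest.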

Molecular target: ATP-binding cassette sub-family B member 6 (Homo sapiens) (UniProt Q9NP58)
Sequence (Q9NP58 whole entry, looked up): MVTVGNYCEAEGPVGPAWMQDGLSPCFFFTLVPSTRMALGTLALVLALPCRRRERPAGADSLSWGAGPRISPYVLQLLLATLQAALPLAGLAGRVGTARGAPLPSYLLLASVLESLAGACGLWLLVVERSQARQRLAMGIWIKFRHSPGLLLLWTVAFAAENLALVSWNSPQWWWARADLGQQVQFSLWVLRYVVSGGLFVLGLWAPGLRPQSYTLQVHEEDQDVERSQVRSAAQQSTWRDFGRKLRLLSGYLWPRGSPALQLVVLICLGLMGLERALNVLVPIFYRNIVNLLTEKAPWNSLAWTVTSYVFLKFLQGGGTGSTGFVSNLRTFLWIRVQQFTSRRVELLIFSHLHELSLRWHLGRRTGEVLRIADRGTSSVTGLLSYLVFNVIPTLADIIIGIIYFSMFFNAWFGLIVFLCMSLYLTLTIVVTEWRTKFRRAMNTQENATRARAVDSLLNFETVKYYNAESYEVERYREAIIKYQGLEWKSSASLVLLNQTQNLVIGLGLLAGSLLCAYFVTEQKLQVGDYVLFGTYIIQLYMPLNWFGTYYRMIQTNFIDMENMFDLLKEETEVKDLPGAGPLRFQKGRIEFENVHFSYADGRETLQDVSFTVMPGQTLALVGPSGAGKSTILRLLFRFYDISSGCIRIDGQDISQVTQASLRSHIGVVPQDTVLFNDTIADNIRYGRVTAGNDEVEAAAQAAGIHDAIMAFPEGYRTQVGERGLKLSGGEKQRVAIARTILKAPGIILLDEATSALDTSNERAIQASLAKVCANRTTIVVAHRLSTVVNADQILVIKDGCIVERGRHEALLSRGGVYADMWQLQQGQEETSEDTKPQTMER
Assay: ABCB6 transporter inhibitors, primary screen, K562-ABCB6 cells, flow cytometry, MLPCN library (AID 602162);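 further: signal is porphyrin accumulated inside mitochondria; 100% equals median channel fluorescence of DMSO control wells; lower ratio means ABCB6 inhibition with less porphyrin fluorescence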
Details: K562-ABCB6 porphyrin accumulation, 1 h, at 10 µM, active compounds read low

Question: With Cc1cccc(C(=O)NCc2nnc(SC(C)C(=O)Nc3nnc(C)s3)n2C)c1 (configuration not stated) as the molecule, how does the fluorescence ratio to DMSO read?
Answer: Its fluorescence ratio to DMSO is 101%.

Question: For C=Cn1cc[n+](CC(=O)c2ccc(OC)c(OC)c2)c1, which fluorescence ratio to DMSO is on record?
Answer: The fluorescence ratio to DMSO was 97%.

Question: How did the fluorescence ratio to DMSO turn out when Cc1cnc(NC(=O)Cn2cnc3c2c(=O)n(C)c(=O)n3C)s1 was run?
Answer: Its fluorescence ratio to DMSO is 101%.

Question: With CC(C(=O)Nc1ccccc1-c1ccccc1)N1CCOCC1 (configuration not stated) as the molecule, how does the fluorescence ratio to DMSO read?
Answer: The fluorescence ratio to DMSO was 104%.

Question: Which fluorescence ratio to DMSO does the source give for COc1cc2[nH]c(=S)n(Cc3ccc(F)cc3)c(=O)c2cc1OC here?
Answer: Its fluorescence ratio to DMSO is 72% (active).

Question: Which fluorescence ratio to DMSO does the source give for CCOc1ccc(CCNC(=O)CN2C(=O)NC3(CCc4ccccc43)C2=O)cc1OCC (configuration not stated) here?
Answer: The fluorescence ratio to DMSO was 103%.

Question: Which fluorescence ratio to DMSO does the source give for CC(C)(C)C(=O)c1cnc(Nc2ccccc2)s1 here?
Answer: The fluorescence ratio to DMSO was 94%.

Question: CCOC(=O)c1ccc(-n2c(C)nc3c(cnn3-c3ccccc3C)c2=O)cc1 was tested. Which fluorescence ratio to DMSO did it give?
Answer: Its fluorescence ratio to DMSO is 100%.

Question: With CC(CC(=O)Nc1ccccc1)n1ccnc1 (configuration not stated) as the molecule, how does the fluorescence ratio to DMSO read?
Answer: The fluorescence ratio to DMSO was 96%.

Question: Which fluorescence ratio to DMSO does the source give for CCCOC(=O)C1=C(C)NC2=C(C(=O)C(C(=O)OC)C(C)C2)C1c1ccc(N(C)C)cc1 (configuration not stated) here?
Answer: Its fluorescence ratio to DMSO is 72% (active).

Question: How did the fluorescence ratio to DMSO turn out when CCCCn1nc(C(=O)N2CCc3ccccc32)c2ccccc2c1=O was run?
Answer: The fluorescence ratio to DMSO was 102%.

Question: How did the fluorescence ratio to DMSO turn out when C=CCN1CC(C)/C(=N\O)CC1C (configuration not stated) was run?
Answer: Its fluorescence ratio to DMSO is 88%.

Question: For O=C(NCCSc1ncc(-c2ccccc2)[nH]1)c1ccco1, which fluorescence ratio to DMSO is on record?
Answer: The fluorescence ratio to DMSO was 74% (active).

Question: With COc1ccccc1CNC(=O)CSc1nc(=O)n(Cc2ccncc2)c2c1CCC2 as the molecule, how does the fluorescence ratio to DMSO read?
Answer: The fluorescence ratio to DMSO was 100%.

Question: How did the fluorescence ratio to DMSO turn out when COC(=O)C(=Nc1ccccc1)/C(C(=O)C(=O)N(C)c1ccccc1)=C(\O)c1ccc(Cl)cc1 was run?
Answer: The fluorescence ratio to DMSO was 94%.

Question: Cc1cccc(NS(=O)(=O)c2ccc(C)c(C(=O)NCc3cccnc3)c2)c1 was tested. Which fluorescence ratio to DMSO did it give?
Answer: The fluorescence ratio to DMSO was 98%.

Question: How did the fluorescence ratio to DMSO turn out when O=C(COc1ccccc1)Nc1cc2c3c(c1)CC(=O)N3CCC2 was run?
Answer: Its fluorescence ratio to DMSO is 102%.

Question: Cc1cc(Cl)ccc1OCCCC(=O)NCc1ccccn1 was tested. Which fluorescence ratio to DMSO did it give?
Answer: The fluorescence ratio to DMSO was 89%.

Question: O=C(CSc1nc2ncccc2[nH]1)Nc1ccc2c(c1)OCCO2 was tested. Which fluorescence ratio to DMSO did it give?
Answer: Its fluorescence ratio to DMSO is 103%.

Question: How did the fluorescence ratio to DMSO turn out when CCC1OC(C2CC2)CC2=C1C(=O)OC(C)(C)O2 (configuration not stated) was run?
Answer: Its fluorescence ratio to DMSO is 97%.

Question: Which fluorescence ratio to DMSO does the source give for CC(C)C[C@H](NC(=O)[C@@H]1O[C@H]1C(=O)O)C(=O)NCCCCN=C(N)N here?
Answer: The fluorescence ratio to DMSO was 94%.

Question: How did the fluorescence ratio to DMSO turn out when O=C(Nc1ccc(F)cc1)Nc1nnc([C@H]2C[C@H](O)[C@@H](CO)O2)s1 was run?
Answer: Its fluorescence ratio to DMSO is 104%.

Question: Which fluorescence ratio to DMSO does the source give for Cc1ccc(SCC(=O)Nc2nncs2)cc1 here?
Answer: Its fluorescence ratio to DMSO is 99%.

Question: With CC(C)(C)C1CCC(C(=O)NCC(c2cccs2)N2CCOCC2)CC1 (configuration not stated) as the molecule, how does the fluorescence ratio to DMSO read?
Answer: Its fluorescence ratio to DMSO is 98%.

Question: For CC1(C(=O)NS(=O)(=O)c2ccc3ccccc3c2)CCN1C(=O)C1(c2ccc(Cl)cc2)CCC1 (configuration not stated), which fluorescence ratio to DMSO is on record?
Answer: Its fluorescence ratio to DMSO is 102%.

Question: CCOc1ccc(CCNC(=O)COC(=O)c2ccc(C)c(S(=O)(=O)N3CCOCC3)c2)cc1OCC was tested. Which fluorescence ratio to DMSO did it give?
Answer: The fluorescence ratio to DMSO was 101%.

Question: With O=S(=O)(NCCS(=O)(=O)N1CCN(c2ccccc2)CC1)c1ccc(F)cc1 as the molecule, how does the fluorescence ratio to DMSO read?
Answer: The fluorescence ratio to DMSO was 95%.

Question: With CCC(=O)N1CCCC1(C)C(=O)Nc1ccc2c(c1)CCN2C(C)=O (configuration not stated) as the molecule, how does the fluorescence ratio to DMSO read?
Answer: The fluorescence ratio to DMSO was 72% (active).

Question: With O=C(COC(=O)c1cccc(Cl)c1Cl)NC1CCCCCC1 as the molecule, how does the fluorescence ratio to DMSO read?
Answer: Its fluorescence ratio to DMSO is 93%.

Question: How did the fluorescence ratio to DMSO turn out when CN(CC(=O)Nc1ccc(F)cc1)CC(=O)Nc1ccc(Cl)c(S(=O)(=O)N2CCOCC2)c1 was run?
Answer: Its fluorescence ratio to DMSO is 100%.

Question: With COC(=O)c1ccc(CSc2ccc(S(=O)(=O)N3CCCCC3)cn2)cc1 as the molecule, how does the fluorescence ratio to DMSO read?
Answer: The fluorescence ratio to DMSO was 100%.

Question: How did the fluorescence ratio to DMSO turn out when Cc1ccc(S(=O)(=O)N(CC(=O)N2CCc3ccccc3C2)c2cccc(Cl)c2)cc1 was run?
Answer: Its fluorescence ratio to DMSO is 90%.

Question: How did the fluorescence ratio to DMSO turn out when COC(=O)c1ccc(CN2C(=O)C(Cc3ccccc3)ON=C2c2ncccc2C)o1 (configuration not stated) was run?
Answer: The fluorescence ratio to DMSO was 94%.

Question: For COc1ccc(CNC(=O)CN2C(=O)NC3(CCCc4sccc43)C2=O)cc1 (configuration not stated), which fluorescence ratio to DMSO is on record?
Answer: The fluorescence ratio to DMSO was 93%.

Question: Which fluorescence ratio to DMSO does the source give for O=C(CSc1nnc(C2CC2)n1Cc1ccccc1)Nc1cccnc1Cl here?
Answer: Its fluorescence ratio to DMSO is 85%.

Question: Which fluorescence ratio to DMSO does the source give for CC1CCN(C(=O)CSc2nnc(-c3ccco3)n2N)CC1 here?
Answer: Its fluorescence ratio to DMSO is 95%.

Question: Cc1ccn(-c2cccc(-n3ccc(C)n3)n2)n1 was tested. Which fluorescence ratio to DMSO did it give?
Answer: The fluorescence ratio to DMSO was 104%.

Question: How did the fluorescence ratio to DMSO turn out when N#CCCN1CCN(S(=O)(=O)c2ccc(S(=O)(=O)NC3CCCCC3)cc2)CC1 was run?
Answer: The fluorescence ratio to DMSO was 96%.

Question: With COC(=O)c1ccc2nc(C3CCCCC3)c(Cc3cccc(F)c3)n2c1 as the molecule, how does the fluorescence ratio to DMSO read?
Answer: Its fluorescence ratio to DMSO is 107%.

Question: With C[C@]12CCC(=O)C=C1C=CC1C2CC[C@@]2(C)C1CC[C@@]21CCC(=O)O1 (some centres not stated) as the molecule, how does the fluorescence ratio to DMSO read?
Answer: Its fluorescence ratio to DMSO is 98%.

Question: With O=C(Nn1cnc2ccccc2c1=O)c1ccc(F)cc1Cl as the molecule, how does the fluorescence ratio to DMSO read?
Answer: The fluorescence ratio to DMSO was 26% (active).

Question: With CCn1ccnc1CNC(=O)CC1C(=O)NCCN1Cc1ccc(F)cc1Cl (configuration not stated) as the molecule, how does the fluorescence ratio to DMSO read?
Answer: The fluorescence ratio to DMSO was 92%.

Question: O=C(CC(c1ccccc1)c1cc(Cl)ccc1O)NCCN1CCOCC1 (configuration not stated) was tested. Which fluorescence ratio to DMSO did it give?
Answer: The fluorescence ratio to DMSO was 91%.

Question: CS(=O)(=O)N(CC(=O)N1CCN(c2ccc(F)cc2)CC1)C1CCCCC1 was tested. Which fluorescence ratio to DMSO did it give?
Answer: The fluorescence ratio to DMSO was 94%.

Question: How did the fluorescence ratio to DMSO turn out when CC1(C)O[C@H]2CC(=O)OCC23[C@H]2CC[C@@]4(C)[C@H](c5ccoc5)OC(=O)[C@H]5O[C@]54[C@]2(C)C(=O)C[C@@H]13 (some centres not stated) was run?
Answer: Its fluorescence ratio to DMSO is 100%.

Question: How did the fluorescence ratio to DMSO turn out when CC(C(=O)Nc1ccc(F)c(F)c1F)N1CCCCCC1 (configuration not stated) was run?
Answer: Its fluorescence ratio to DMSO is 74% (active).

Question: For Cn1ncc2c(Nc3cccc4ccccc34)ncnc21, which fluorescence ratio to DMSO is on record?
Answer: The fluorescence ratio to DMSO was 85%.
